PubChem BioAssay AID1159580 (chemical genetic matrix, 2015)
Among all 5,500 compounds or so, about 2,000 (36%) were called active. Another 18% or so got no clear call; they are omitted. Rule as the data show it: active = normalized growth mostly below about 0.91 (no sharp cut-off); inconclusive = no clear call, values can overlap the other calls; inactive = mostly above about 0.92. Some of the results follow.

Assay: chemical genetic growth profiling, strain panel (AID 1159580);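 also: tested at 20 µM; growth read once vehicle control cultures reached saturation at 30 °C; 1 = growth at the plate median or of vehicle wells; lower values mean less growth of the strain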
Conditions: growth OD

Measured: normalized growth

C=CCCCCCCCCCCCC(O)CC(O)COC(C)=O (stereo not given) (tested in a mixture with another compound)
active: S. cerevisiae deletion strains, locus YBR009C, strain hhf1, stronger effect = lower value 0.798 | S. cerevisiae deletion strains, locus YBR021W, strain FUR4, stronger effect = lower value 0.78 | S. cerevisiae deletion strains, locus YBR023C, strain chs3, stronger effect = lower value 0.891 | S. cerevisiae deletion strains, locus YCL011C, strain gbp2, stronger effect = lower value 0.866 | S. cerevisiae deletion strains, locus YCL016C, strain dcc1, stronger effect = lower value 0.907 | S. cerevisiae deletion strains, locus YDL074C, strain BRE1, stronger effect = lower value 0.723 | S. cerevisiae deletion strains, locus YDL192W, strain arf1, stronger effect = lower value 0.875 | S. cerevisiae deletion strains, locus YDR101C, strain arx1, stronger effect = lower value 0.886 | S. cerevisiae deletion strains, locus YDR318W, strain mcm21, stronger effect = lower value 0.911 | S. cerevisiae deletion strains, locus YDR392W, strain spt3, stronger effect = lower value 0.329 | S. cerevisiae deletion strains, locus YDR502C, strain sam2, stronger effect = lower value 0.912 | S. cerevisiae deletion strains, locus YER155C, strain BEM2, stronger effect = lower value 0.646 | S. cerevisiae deletion strains, locus YGL086W, strain mad1, stronger effect = lower value 0.835 | S. cerevisiae deletion strains, locus YGL253W, strain hxk2, stronger effect = lower value 0.847 | S. cerevisiae deletion strains, locus YHR013C, strain ard1, stronger effect = lower value 1.16 [resistant] | S. cerevisiae deletion strains, locus YHR129C, strain ARP1, stronger effect = lower value 0.914 | S. cerevisiae deletion strains, locus YHR142W, strain chs7, stronger effect = lower value 0.714 | S. cerevisiae deletion strains, locus YIL125W, strain kgd1, stronger effect = lower value 0.908 | S. cerevisiae deletion strains, locus YJL095W, strain BCK1 (second series), stronger effect = lower value 0.905 | S. cerevisiae deletion strains, locus YJL129C, strain trk1, stronger effect = lower value 0.802 | S. cerevisiae deletion strains, locus YJL164C, strain tpk1, stronger effect = lower value 0.832 | S. cerevisiae deletion strains, locus YJL166W, strain qcr8, stronger effect = lower value 0.836 | S. cerevisiae deletion strains, locus YKL009W, strain mrt4, stronger effect = lower value 0.864 | S. cerevisiae deletion strains, locus YKR001C, strain vps1, stronger effect = lower value 0.817 | S. cerevisiae deletion strains, locus YLR027C, strain aat2, stronger effect = lower value 0.921 | S. cerevisiae deletion strains, locus YLR221C, strain rsa3, stronger effect = lower value 0.806 | S. cerevisiae deletion strains, locus YLR258W, strain gsy2, stronger effect = lower value 0.906 | S. cerevisiae deletion strains, locus YLR262C, strain YPT6 (second series), stronger effect = lower value 0.823 | S. cerevisiae deletion strains, locus YLR320W, strain mms22, stronger effect = lower value 0.823 | S. cerevisiae deletion strains, locus YLR371W, strain rom2, stronger effect = lower value 0.874 | S. cerevisiae deletion strains, locus YLR418C, strain cdc73, stronger effect = lower value 0.684 | S. cerevisiae deletion strains, locus YML032C, strain rad52, stronger effect = lower value 0.88 | S. cerevisiae deletion strains, locus YML120C, strain ndi1, stronger effect = lower value 0.899 | S. cerevisiae deletion strains, locus YMR205C, strain PFK2, stronger effect = lower value 0.826 | S. cerevisiae deletion strains, locus YNL071W, strain lat1, stronger effect = lower value 0.762 | S. cerevisiae deletion strains, locus YNL233W, strain BNI4, stronger effect = lower value 0.845 | S. cerevisiae deletion strains, locus YNL298W, strain CLA4, stronger effect = lower value 0.824 | S. cerevisiae deletion strains, locus YNL307C, strain MCK1, stronger effect = lower value 0.56 | S. cerevisiae deletion strains, locus YNR052C, strain pop2, stronger effect = lower value 0.898 | S. cerevisiae deletion strains, locus YOL147C, strain pex11, stronger effect = lower value 0.917 | S. cerevisiae deletion strains, locus YOR061W, strain CKA2, stronger effect = lower value 0.672 | S. cerevisiae deletion strains, locus YOR083W, strain WHI5, stronger effect = lower value 0.873 | S. cerevisiae deletion strains, locus YOR184W, strain ser1, stronger effect = lower value 0.446 | S. cerevisiae deletion strains, locus YOR270C, strain vph1, stronger effect = lower value 0.699 | S. cerevisiae deletion strains, locus YPL051W, strain arl3, stronger effect = lower value 0.88 | S. cerevisiae deletion strains, locus YPL078C, strain atp4, stronger effect = lower value 0.882 | S. cerevisiae deletion strains, locus YPR163C, strain tif3, stronger effect = lower value 0.898 | S. cerevisiae deletion strains, locus YPR167C, strain met16, stronger effect = lower value 0.905 | S. cerevisiae deletion strains, strain wtn01, stronger effect = lower value 0.866 | S. cerevisiae strains, strain wild type, stronger effect = lower value 0.796
inactive: S. cerevisiae deletion strains, locus YAL013W, strain DEP1, stronger effect = lower value 0.943 | S. cerevisiae deletion strains, locus YAL021C, strain ccr4, stronger effect = lower value 1.01 | S. cerevisiae deletion strains, locus YAL026C, strain drs2, stronger effect = lower value 0.937 | S. cerevisiae deletion strains, locus YAL030W, strain snc1, stronger effect = lower value 0.963 | S. cerevisiae deletion strains, locus YBL061C, strain skt5, stronger effect = lower value 0.95 | S. cerevisiae deletion strains, locus YBR171W, strain sec66, stronger effect = lower value 0.946 | S. cerevisiae deletion strains, locus YBR229C, strain ROT2, stronger effect = lower value 1 | S. cerevisiae deletion strains, locus YBR231C, strain swc5, stronger effect = lower value 0.971 | S. cerevisiae deletion strains, locus YBR279W, strain paf1, stronger effect = lower value 0.949 | S. cerevisiae deletion strains, locus YCL029C, strain bik1, stronger effect = lower value 0.951 | S. cerevisiae deletion strains, locus YCL061C, strain MRC1, stronger effect = lower value 0.936 | S. cerevisiae deletion strains, locus YCL069W, strain vba3, stronger effect = lower value 0.963 | S. cerevisiae deletion strains, locus YCR088W, strain abp1, stronger effect = lower value 0.978 | S. cerevisiae deletion strains, locus YDL005C, strain med2, stronger effect = lower value 0.955 | S. cerevisiae deletion strains, locus YDL035C, strain GPR1, stronger effect = lower value 0.907 | S. cerevisiae deletion strains, locus YDL040C, strain nat1, stronger effect = lower value 0.967 | S. cerevisiae deletion strains, locus YDL101C, strain DUN1, stronger effect = lower value 0.983 | S. cerevisiae deletion strains, locus YDL134C, strain PPH21, stronger effect = lower value 0.892 | S. cerevisiae deletion strains, locus YDL185W, strain tfp1, stronger effect = lower value 1.01 | S. cerevisiae deletion strains, locus YDR001C, strain nth1, stronger effect = lower value 0.967 | S. cerevisiae deletion strains, locus YDR069C, strain doa4, stronger effect = lower value 1.02 | S. cerevisiae deletion strains, locus YDR137W, strain rgp1, stronger effect = lower value 0.882 | S. cerevisiae deletion strains, locus YDR150W, strain NUM1, stronger effect = lower value 1.02 | S. cerevisiae deletion strains, locus YDR159W, strain sac3, stronger effect = lower value 0.947 | S. cerevisiae deletion strains, locus YDR162C, strain NBP2, stronger effect = lower value 0.999 | S. cerevisiae deletion strains, locus YDR195W, strain ref2 0.875 | S. cerevisiae deletion strains, locus YDR297W, strain sur2, stronger effect = lower value 0.962 | S. cerevisiae deletion strains, locus YDR334W, strain swr1, stronger effect = lower value 0.993 | S. cerevisiae deletion strains, locus YDR335W, strain msn5, stronger effect = lower value 0.969 | S. cerevisiae deletion strains, locus YDR388W, stronger effect = lower value 0.991 | S. cerevisiae deletion strains, locus YEL003W, strain gim4, stronger effect = lower value 0.95 | S. cerevisiae deletion strains, locus YEL037C, strain rad23, stronger effect = lower value 0.966 | S. cerevisiae deletion strains, locus YEL061C, strain CIN8 (second series), stronger effect = lower value 0.971 | S. cerevisiae deletion strains, locus YER015W, strain faa2, stronger effect = lower value 0.982 | S. cerevisiae deletion strains, locus YER016W, strain bim1, stronger effect = lower value 0.981 | S. cerevisiae deletion strains, locus YER110C, stronger effect = lower value 0.995 | S. cerevisiae deletion strains, locus YER111C, strain swi4, stronger effect = lower value 0.947 | S. cerevisiae deletion strains, locus YER155C, strain BEM2 (second series), stronger effect = lower value 0.877 | S. cerevisiae deletion strains, locus YER167W, strain BCK2, stronger effect = lower value 0.979 | S. cerevisiae deletion strains, locus YFR010W, strain ubp6, stronger effect = lower value 0.974 | S. cerevisiae deletion strains, locus YGL078C, strain dbp3, stronger effect = lower value 0.933 | S. cerevisiae deletion strains, locus YGL167C, strain pmr1, stronger effect = lower value 0.966 | S. cerevisiae deletion strains, locus YGL173C, strain kem1, stronger effect = lower value 0.941 | S. cerevisiae deletion strains, locus YGL227W, strain vid30, stronger effect = lower value 0.969 | S. cerevisiae deletion strains, locus YGL240W, strain doc1, stronger effect = lower value 0.952 | S. cerevisiae deletion strains, locus YGL248W, strain PDE1, stronger effect = lower value 0.89 | S. cerevisiae deletion strains, locus YGR135W, strain pre9, stronger effect = lower value 0.971 | S. cerevisiae deletion strains, locus YGR229C, strain SMI1, stronger effect = lower value 0.838 | S. cerevisiae deletion strains, locus YGR252W, strain gcn5, stronger effect = lower value 0.782 | S. cerevisiae deletion strains, locus YHR027C, strain rpn1, stronger effect = lower value 0.964 | S. cerevisiae deletion strains, locus YHR030C, strain SLT2, stronger effect = lower value 1.01 | S. cerevisiae deletion strains, locus YHR079C, strain IRE1 (second series), stronger effect = lower value 0.993 | S. cerevisiae deletion strains, locus YHR094C, strain hxt1, stronger effect = lower value 0.992 | S. cerevisiae deletion strains, locus YHR200W, strain rpn10, stronger effect = lower value 0.938 | S. cerevisiae deletion strains, locus YIL066C, strain RNR3, stronger effect = lower value 0.921 | S. cerevisiae deletion strains, locus YIL073C, strain SPO22, stronger effect = lower value 1.05 | S. cerevisiae deletion strains, locus YIR030C, strain dcg1, stronger effect = lower value 0.972 | S. cerevisiae deletion strains, locus YJL092W, strain hpr5, stronger effect = lower value 0.973 | S. cerevisiae deletion strains, locus YJL095W, strain BCK1, stronger effect = lower value 0.827 | S. cerevisiae deletion strains, locus YJL115W, strain asf1, stronger effect = lower value 0.953 | S. cerevisiae deletion strains, locus YJL134W, strain LCB3, stronger effect = lower value 1.02 | S. cerevisiae deletion strains, locus YJL154C, strain vps35, stronger effect = lower value 0.965 | S. cerevisiae deletion strains, locus YJL168C, strain set2, stronger effect = lower value 0.992 | S. cerevisiae deletion strains, locus YJL187C, strain SWE1 (second series), stronger effect = lower value 0.967 | S. cerevisiae deletion strains, locus YJL187C, strain SWE1, stronger effect = lower value 0.961 | S. cerevisiae deletion strains, locus YKL068W, stronger effect = lower value 1.01 | S. cerevisiae deletion strains, locus YKL085W, strain MDH1 (second series), stronger effect = lower value 0.943 | S. cerevisiae deletion strains, locus YKL085W, strain MDH1, stronger effect = lower value 0.943 | S. cerevisiae deletion strains, locus YKL160W, strain elf1, stronger effect = lower value 0.923 | S. cerevisiae deletion strains, locus YKR026C, strain gcn3, stronger effect = lower value 0.974 | S. cerevisiae deletion strains, locus YKR091W, strain srl3, stronger effect = lower value 0.975 | S. cerevisiae deletion strains, locus YLL001W, strain dnm1, stronger effect = lower value 0.908 | S. cerevisiae deletion strains, locus YLL026W, stronger effect = lower value 0.968 | S. cerevisiae deletion strains, locus YLL041C, strain sdh2, stronger effect = lower value 0.973 | S. cerevisiae deletion strains, locus YLR039C, strain RIC1, stronger effect = lower value 1.13 | S. cerevisiae deletion strains, locus YLR058C, strain SHM2, stronger effect = lower value 0.947 | S. cerevisiae deletion strains, locus YLR102C, strain apc9, stronger effect = lower value 0.978 | S. cerevisiae deletion strains, locus YLR268W, strain sec22, stronger effect = lower value 0.975 | S. cerevisiae deletion strains, locus YLR342W, strain FKS1 (second series), stronger effect = lower value 0.824 | S. cerevisiae deletion strains, locus YLR342W, strain FKS1, stronger effect = lower value 0.932 | S. cerevisiae deletion strains, locus YLR357W, strain rsc2, stronger effect = lower value 1.02 | S. cerevisiae deletion strains, locus YLR370C, strain arc18, stronger effect = lower value 0.975 | S. cerevisiae deletion strains, locus YLR384C, strain iki3, stronger effect = lower value 0.97 | S. cerevisiae deletion strains, locus YML016C, strain PPZ1, stronger effect = lower value 1.01 | S. cerevisiae deletion strains, locus YML124C, strain tub3, stronger effect = lower value 0.997 | S. cerevisiae deletion strains, locus YMR058W, strain fet3, stronger effect = lower value 0.953 | S. cerevisiae deletion strains, locus YMR078C, strain ctf18, stronger effect = lower value 0.981 | S. cerevisiae deletion strains, locus YMR125W, strain sto1, stronger effect = lower value 0.942 | S. cerevisiae deletion strains, locus YMR129W, stronger effect = lower value 0.978 | S. cerevisiae deletion strains, locus YMR223W, strain ubp8, stronger effect = lower value 0.928 | S. cerevisiae deletion strains, locus YMR231W, strain pep5, stronger effect = lower value 0.966 | S. cerevisiae deletion strains, locus YMR307W, strain GAS1, stronger effect = lower value 0.869 | S. cerevisiae deletion strains, locus YNL067W, strain RPL9B, stronger effect = lower value 0.995 | S. cerevisiae deletion strains, locus YNL209W, strain ssb2, stronger effect = lower value 0.965 | S. cerevisiae deletion strains, locus YNL248C, strain rpa49, stronger effect = lower value 0.99 | S. cerevisiae deletion strains, locus YNL250W, strain rad50, stronger effect = lower value 1.01 | S. cerevisiae deletion strains, locus YNL271C, strain bni1, stronger effect = lower value 0.947 | S. cerevisiae deletion strains, locus YNL322C, strain KRE1 (second series), stronger effect = lower value 0.973 | S. cerevisiae deletion strains, locus YNR049C, strain mso1, stronger effect = lower value 0.969 | S. cerevisiae deletion strains, locus YOL012C, strain htz1 1.44 | S. cerevisiae deletion strains, locus YOR001W, strain rrp6, stronger effect = lower value 0.943 | S. cerevisiae deletion strains, locus YOR069W, strain VPS5, stronger effect = lower value 0.989 | S. cerevisiae deletion strains, locus YOR070C, strain gyp1, stronger effect = lower value 0.935 | S. cerevisiae deletion strains, locus YOR080W, strain dia2, stronger effect = lower value 0.978 | S. cerevisiae deletion strains, locus YOR106W, strain vam3, stronger effect = lower value 0.875 | S. cerevisiae deletion strains, locus YOR136W, strain idh2, stronger effect = lower value 0.973 | S. cerevisiae deletion strains, locus YOR144C, strain elg1, stronger effect = lower value 0.944 | S. cerevisiae deletion strains, locus YOR265W, strain rbl2, stronger effect = lower value 0.937 | S. cerevisiae deletion strains, locus YOR290C, strain snf2, stronger effect = lower value 0.917 | S. cerevisiae deletion strains, locus YOR316C, strain cot1, stronger effect = lower value 0.984 | S. cerevisiae deletion strains, locus YPL106C, strain sse1, stronger effect = lower value 1.06 | S. cerevisiae deletion strains, locus YPL240C, strain hsp82, stronger effect = lower value 0.958 | S. cerevisiae deletion strains, locus YPL241C, strain CIN2, stronger effect = lower value 1 | S. cerevisiae deletion strains, locus YPR119W, strain clb2, stronger effect = lower value 0.982 | S. cerevisiae deletion strains, locus YPR141C, strain kar3, stronger effect = lower value 1.01
